How the values were obtained:
[1] = target: Serine/threonine-protein kinase MRCK beta (Homo sapiens) (UniProt Q9Y5S2); details: at 1 µM
[2] = target: Serine/threonine-protein kinase MRCK beta (Homo sapiens) (UniProt Q9Y5S2); details: at 10 µM
[3] = target: Ribosomal protein S6 kinase alpha-5 (Homo sapiens) (UniProt O75582); details: at 1 µM
[4] = target: Ribosomal protein S6 kinase alpha-5 (Homo sapiens) (UniProt O75582); details: at 10 µM
[5] = target: Ribosomal protein S6 kinase alpha-4 (Homo sapiens) (UniProt O75676); details: at 1 µM
Ribosomal protein S6 kinase alpha-4 (Homo sapiens), sequence (O75676 whole entry, looked up): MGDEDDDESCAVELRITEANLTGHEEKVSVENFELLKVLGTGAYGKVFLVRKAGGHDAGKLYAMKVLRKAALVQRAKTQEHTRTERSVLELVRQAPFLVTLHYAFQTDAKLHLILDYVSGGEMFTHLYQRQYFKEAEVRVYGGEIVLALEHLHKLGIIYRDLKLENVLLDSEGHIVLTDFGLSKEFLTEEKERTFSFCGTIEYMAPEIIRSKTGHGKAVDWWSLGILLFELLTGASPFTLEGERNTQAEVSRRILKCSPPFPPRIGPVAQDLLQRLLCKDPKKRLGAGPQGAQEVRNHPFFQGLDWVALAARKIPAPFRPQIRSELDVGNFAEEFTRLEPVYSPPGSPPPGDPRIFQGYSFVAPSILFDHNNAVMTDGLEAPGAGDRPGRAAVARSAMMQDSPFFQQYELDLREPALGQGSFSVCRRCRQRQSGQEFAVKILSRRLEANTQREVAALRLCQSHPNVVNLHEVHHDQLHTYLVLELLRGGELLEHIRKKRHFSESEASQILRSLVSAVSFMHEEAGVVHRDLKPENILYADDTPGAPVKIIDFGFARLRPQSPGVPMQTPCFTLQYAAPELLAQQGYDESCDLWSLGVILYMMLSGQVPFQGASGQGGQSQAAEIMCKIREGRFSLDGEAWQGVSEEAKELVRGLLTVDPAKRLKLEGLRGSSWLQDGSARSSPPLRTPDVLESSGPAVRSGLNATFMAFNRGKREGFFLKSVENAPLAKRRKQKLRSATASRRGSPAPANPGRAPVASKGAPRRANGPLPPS

[6] = target: Ribosomal protein S6 kinase alpha-4 (Homo sapiens) (UniProt O75676); details: at 10 µM
[7] = target: SRSF protein kinase 3 (Homo sapiens) (UniProt Q9UPE1); details: at 1 µM
SRSF protein kinase 3 (Homo sapiens), sequence (Q9UPE1 whole entry): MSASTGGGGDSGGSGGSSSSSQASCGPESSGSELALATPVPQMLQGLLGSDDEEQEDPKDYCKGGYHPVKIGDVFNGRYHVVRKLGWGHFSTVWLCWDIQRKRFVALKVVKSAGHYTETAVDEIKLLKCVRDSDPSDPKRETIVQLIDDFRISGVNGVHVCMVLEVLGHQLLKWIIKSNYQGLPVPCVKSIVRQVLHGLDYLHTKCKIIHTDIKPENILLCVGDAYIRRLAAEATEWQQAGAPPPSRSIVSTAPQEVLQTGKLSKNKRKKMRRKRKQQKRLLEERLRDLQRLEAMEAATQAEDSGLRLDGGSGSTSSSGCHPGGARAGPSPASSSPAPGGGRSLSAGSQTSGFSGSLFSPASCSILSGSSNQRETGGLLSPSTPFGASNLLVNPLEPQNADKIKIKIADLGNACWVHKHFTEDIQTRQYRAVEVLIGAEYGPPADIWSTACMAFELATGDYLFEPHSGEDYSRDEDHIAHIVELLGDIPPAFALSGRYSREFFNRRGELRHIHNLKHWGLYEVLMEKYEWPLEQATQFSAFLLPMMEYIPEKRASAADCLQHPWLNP

[8] = target: SRSF protein kinase 3 (Homo sapiens) (UniProt Q9UPE1); details: at 10 µM
[9] = target: T1, Serine/threonine-protein kinase 4 (Homo sapiens) (UniProt Q13043); details: at 1 µM
T1 sequence (whole entry): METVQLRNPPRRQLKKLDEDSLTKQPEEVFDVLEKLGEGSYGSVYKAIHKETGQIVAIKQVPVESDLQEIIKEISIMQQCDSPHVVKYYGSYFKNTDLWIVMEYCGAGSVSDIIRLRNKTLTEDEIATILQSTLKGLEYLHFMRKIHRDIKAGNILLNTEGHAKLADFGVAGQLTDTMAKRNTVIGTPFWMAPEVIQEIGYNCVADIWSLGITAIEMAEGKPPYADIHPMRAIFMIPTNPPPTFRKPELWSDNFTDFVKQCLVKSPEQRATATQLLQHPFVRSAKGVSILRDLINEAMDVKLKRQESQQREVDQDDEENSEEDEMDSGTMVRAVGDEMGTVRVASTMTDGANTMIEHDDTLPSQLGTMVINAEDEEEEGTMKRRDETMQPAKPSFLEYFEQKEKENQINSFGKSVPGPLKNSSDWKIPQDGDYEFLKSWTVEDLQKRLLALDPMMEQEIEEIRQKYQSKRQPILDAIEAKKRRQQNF

[10] = target: T1, Serine/threonine-protein kinase 4 (Homo sapiens); details: at 10 µM

Serine/threonine-protein kinase MRCK beta (Homo sapiens), sequence (Q9Y5S2 whole entry): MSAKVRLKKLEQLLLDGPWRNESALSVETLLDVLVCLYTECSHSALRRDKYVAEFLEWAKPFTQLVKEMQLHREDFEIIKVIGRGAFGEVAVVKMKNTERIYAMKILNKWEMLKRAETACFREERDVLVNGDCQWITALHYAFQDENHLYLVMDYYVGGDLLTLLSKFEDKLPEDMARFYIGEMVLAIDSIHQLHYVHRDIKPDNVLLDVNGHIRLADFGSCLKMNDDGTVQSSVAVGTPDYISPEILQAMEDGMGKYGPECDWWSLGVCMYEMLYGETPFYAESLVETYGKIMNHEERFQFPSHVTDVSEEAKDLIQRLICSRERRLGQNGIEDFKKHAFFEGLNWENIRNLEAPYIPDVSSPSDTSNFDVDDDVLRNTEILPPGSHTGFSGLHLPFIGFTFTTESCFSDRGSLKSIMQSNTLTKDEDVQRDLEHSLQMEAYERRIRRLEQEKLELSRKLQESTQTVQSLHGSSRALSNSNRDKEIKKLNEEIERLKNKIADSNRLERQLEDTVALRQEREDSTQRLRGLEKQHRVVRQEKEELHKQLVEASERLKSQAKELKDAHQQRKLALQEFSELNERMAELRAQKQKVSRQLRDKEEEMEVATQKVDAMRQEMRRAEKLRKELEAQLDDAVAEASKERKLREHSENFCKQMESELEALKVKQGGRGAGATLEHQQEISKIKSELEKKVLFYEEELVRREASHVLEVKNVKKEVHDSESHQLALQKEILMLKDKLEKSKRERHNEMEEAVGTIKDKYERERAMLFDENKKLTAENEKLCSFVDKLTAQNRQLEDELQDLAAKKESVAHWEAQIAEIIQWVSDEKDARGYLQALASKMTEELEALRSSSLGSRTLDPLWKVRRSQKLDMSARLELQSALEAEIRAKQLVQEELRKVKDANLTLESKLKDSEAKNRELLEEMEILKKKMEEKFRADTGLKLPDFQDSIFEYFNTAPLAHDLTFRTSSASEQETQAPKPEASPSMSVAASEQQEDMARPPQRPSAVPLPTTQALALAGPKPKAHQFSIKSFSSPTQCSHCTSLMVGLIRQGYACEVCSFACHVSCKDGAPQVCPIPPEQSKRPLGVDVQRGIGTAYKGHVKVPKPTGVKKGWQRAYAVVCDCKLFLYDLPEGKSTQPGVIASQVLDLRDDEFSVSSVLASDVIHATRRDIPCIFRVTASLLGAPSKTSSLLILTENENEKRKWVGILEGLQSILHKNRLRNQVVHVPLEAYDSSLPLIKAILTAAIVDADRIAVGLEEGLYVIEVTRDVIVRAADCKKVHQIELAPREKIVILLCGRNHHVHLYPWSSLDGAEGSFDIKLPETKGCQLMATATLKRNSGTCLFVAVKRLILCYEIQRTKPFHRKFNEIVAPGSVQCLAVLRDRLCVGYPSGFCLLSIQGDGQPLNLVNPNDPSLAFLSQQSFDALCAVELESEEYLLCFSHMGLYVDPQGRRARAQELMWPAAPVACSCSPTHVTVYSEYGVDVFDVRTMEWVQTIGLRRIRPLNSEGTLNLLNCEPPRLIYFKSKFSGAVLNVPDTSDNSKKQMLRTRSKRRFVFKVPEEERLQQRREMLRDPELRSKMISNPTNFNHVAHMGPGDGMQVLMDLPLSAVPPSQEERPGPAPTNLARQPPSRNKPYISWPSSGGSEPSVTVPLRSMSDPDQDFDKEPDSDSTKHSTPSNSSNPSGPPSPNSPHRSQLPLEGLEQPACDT
Ribosomal protein S6 kinase alpha-5 (Homo sapiens), sequence (O75582 whole entry, looked up): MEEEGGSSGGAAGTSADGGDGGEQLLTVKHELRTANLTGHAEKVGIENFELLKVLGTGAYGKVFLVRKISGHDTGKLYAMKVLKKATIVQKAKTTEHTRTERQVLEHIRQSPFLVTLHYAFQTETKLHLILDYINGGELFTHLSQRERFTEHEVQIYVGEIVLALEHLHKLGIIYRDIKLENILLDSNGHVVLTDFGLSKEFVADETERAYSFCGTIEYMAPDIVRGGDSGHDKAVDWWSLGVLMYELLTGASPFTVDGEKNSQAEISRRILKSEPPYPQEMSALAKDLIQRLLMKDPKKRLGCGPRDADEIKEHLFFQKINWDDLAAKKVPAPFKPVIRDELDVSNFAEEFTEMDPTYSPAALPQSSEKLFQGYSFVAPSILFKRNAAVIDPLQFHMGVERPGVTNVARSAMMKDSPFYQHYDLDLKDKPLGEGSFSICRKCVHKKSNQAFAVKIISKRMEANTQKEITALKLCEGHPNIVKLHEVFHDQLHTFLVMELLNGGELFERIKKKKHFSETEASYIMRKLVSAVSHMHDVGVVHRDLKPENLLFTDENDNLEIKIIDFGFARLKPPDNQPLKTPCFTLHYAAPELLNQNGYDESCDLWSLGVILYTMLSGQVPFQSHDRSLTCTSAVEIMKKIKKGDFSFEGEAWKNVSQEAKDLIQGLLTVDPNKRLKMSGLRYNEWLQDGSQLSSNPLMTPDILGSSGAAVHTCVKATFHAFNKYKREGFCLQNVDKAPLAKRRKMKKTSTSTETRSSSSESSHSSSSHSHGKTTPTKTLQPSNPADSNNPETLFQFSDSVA

Row | Structure (SMILES) | residual activity [1] [%] | residual activity [2] [%] | residual activity [3] [%] | residual activity [4] [%] | residual activity [5] [%] | residual activity [6] [%] | residual activity [7] [%] | residual activity [8] [%] | residual activity [9] [%] | residual activity [10] [%]
1 | O=Nc1c(-c2c(O)[nH]c3ccccc23)[nH]c2ccccc12 | 106 | 103 | 61 | 21 | 32 | 4 | 85 | 46 | 8 | 2
2 | Oc1ccc(-c2nc(-c3ccc(F)cc3)c(-c3ccncc3)[nH]2)cc1 | 105 | 92 | 102 | 98 | 77 | 43 | 120 | 110 | 92 | 113
3 | CO[C@H]1[C@@H](OC)C[C@H](C)[C@@H](OC)C2=CC(=O)C=C(NC(=O)/C(C)=C/C=C/[C@H](OC)[C@@H](OC(N)=O)/C(C)=C/[C@@H]1C)C2=O | 97 | 77 | 115 | 97 | 92 | 104 | 116 | 84 | 101 | 108
4 | N#C/C(=C(\N)Sc1ccc(N)cc1)c1ccccc1C(F)(F)F | 94 | 98 | 85 | 95 | 97 | 84 | 109 | 95 | 105 | 104
5 | Nc1n[nH]c2nnc(-c3c(-c4ccccc4)nn4ccccc34)cc12 | 90 | 79 | 102 | 113 | 93 | 78 | 93 | 56 | 71 | 87
6 | Oc1n[nH]c2nnc(-c3c(-c4ccccc4)nn4ccccc34)cc12 | 88 | 83 | 109 | 111 | 92 | 87 | 98 | 73 | 72 | 96
7 | N#CC(C#N)=C(N)/C(C#N)=C/c1ccc(O)cc1 | 96 | 84 | 122 | 92 | 91 | 85 | 119 | 82 |  | 
8 | CNc1cc2c(Nc3cccc(Br)c3)ncnc2cn1 | 86 | 84 | 133 | 110 | 104 | 109 | 99 | 25 | 95 | 102
9 | C[C@@H](N)[C@H]1CC[C@H](C(=O)Nc2ccncc2)CC1 | 95 | 69 | 90 | 50 | 82 | 58 | 96 | 98 | 105 | 79
10 | Cc1ccc(S(=O)(=O)/C=C/C#N)cc1 | 89 | 92 | 111 | 125 | 105 | 99 | 100 | 102 | 79 | 109
11 | Ic1cccc(CSc2nnc(-c3ccncc3)o2)c1 | 87 | 82 | 95 | 82 | 65 | 53 | 90 | 92 | 106 | 101
12 | O=C1c2ccccc2-[n+]2ccc3c([nH]c4ccccc43)c21 | 90 | 85 | 104 | 110 | 97 | 90 | 106 | 99 | 108 | 94
13 | COc1ccc(C(=O)Nc2sc3c(c2C(N)=O)CCCC3)cc1OC | 89 | 74 | 123 | 88 | 91 | 99 | 104 | 93 | 92 | 95
14 | CO[C@H]1C[C@@H]2CC[C@@H](C)[C@@](O)(O2)C(=O)C(=O)N2CCCC[C@H]2C(=O)O[C@H]([C@H](C)C[C@@H]2CC[C@@H](O)[C@H](OC)C2)CC(=O)[C@H](C)/C=C(\C)[C@@H](O)[C@@H](OC)C(=O)[C@H](C)C[C@H](C)/C=C/C=C/C=C/1C | 95 | 104 | 123 | 110 | 87 | 105 | 105 | 88 | 93 | 97
15 | O=C(Nc1cccc(Nc2cc(Nc3cccc(C(F)(F)F)c3)ncn2)c1)C1CC1 | 86 | 89 | 124 | 107 | 96 | 101 | 102 | 25 | 99 | 87
16 | NC(=O)c1ccc2[nH]c(-c3ccc(Oc4ccc(Cl)cc4)cc3)nc2c1 | 94 | 106 | 115 | 139 | 94 | 102 | 98 | 72 | 97 | 87
17 | CCC(=O)Nc1ccc2ncnc(Nc3cccc(Br)c3)c2c1 | 89 | 77 | 113 | 112 | 94 | 116 | 94 | 84 | 91 | 95
18 | CC(C)n1cnc2c(NCc3ccccc3)nc(NCCCO)nc21 | 88 | 88 | 110 | 110 | 102 | 97 | 106 | 76 | 102 | 102
19 | COc1cc2ncnc(Nc3ccc(Oc4ccccc4)cc3)c2cc1OC | 99 | 114 | 137 | 129 | 89 | 135 | 105 | 81 | 99 | 93
20 | COc1ccc(S(=O)(=O)N(CCO)c2ccccc2CN(C)C/C=C/c2ccc(Cl)cc2)cc1 | 98 | 78 | 115 | 114 | 96 | 85 | 102 | 104 | 107 | 90

Row | Structure (SMILES) | residual activity [1] [%] | residual activity [2] [%] | residual activity [3] [%] | residual activity [4] [%] | residual activity [5] [%] | residual activity [6] [%] | residual activity [7] [%] | residual activity [8] [%] | residual activity [9] [%] | residual activity [10] [%]
21 | O=C(Nc1cccc(Nc2nccc(Nc3cccc(C(F)(F)F)c3)n2)c1)C1CC1 | 103 | 88 | 114 | 89 | 89 | 89 | 105 | 89 | 110 | 92
22 | O=C(O)c1ccc2c3c1cccc3c(=O)n1c3ccccc3nc21 | 93 | 93 | 98 | 93 | 95 | 84 | 97 | 48 | 83 | 72
23 | Cn1cc(/C=C2\C(=O)Nc3ccc(S(N)(=O)=O)cc32)c2ccccc21 | 83 | 87 | 86 | 54 | 56 | 41 | 103 | 25 | 13 | 11
24 | O=C1NC(=O)c2c1c1c3ccccc3[nH]c1c1[nH]c3cc(Br)ccc3c21 | 85 | 85 | 94 | 84 | 87 | 76 | 92 | 86 | 92 | 38
25 | Oc1ccc(Nc2nc(-c3ccc(Cl)cc3)cs2)cc1 | 111 | 129 | 97 | 107 | 109 | 94 | 110 | 97 | 78 | 87
26 | O=C1NC(=O)/C(=C/c2ccc3c(c2)OC(F)(F)O3)S1 | 106 | 85 | 133 | 112 | 105 | 97 | 100 | 74 | 100 | 107
27 | O=[N+]([O-])c1ccc(-c2nc(-c3ccc(F)cc3)c(-c3ccncc3)[nH]2)cc1 | 91 | 89 | 108 | 119 | 87 | 85 | 105 | 104 | 74 | 114
28 | COc1ccc(OC)c2c(=S)c3ccccc3[nH]c12 | 88 | 95 | 93 | 122 | 100 | 89 | 103 | 79 | 74 | 99
29 | CCOc1cc2ncnc(Nc3cccc(Br)c3)c2cc1OCC | 84 | 72 | 117 | 101 | 105 | 88 | 113 | 76 | 83 | 61
30 | O=c1c2ccccc2[nH]c(=S)n1CCN1CCC(=C(c2ccc(F)cc2)c2ccc(F)cc2)CC1 | 94 | 86 | 127 | 104 | 110 | 97 | 103 | 89 | 93 | 101
31 | O=c1cc(-c2cccc3c2Sc2ccccc2S3)oc(N2CCOCC2)c1 | 93 | 93 | 104 | 116 | 95 | 90 | 103 | 94 | 99 | 109
32 | Oc1c2ccccc2c2c3c(cccc13)N=N2 | 90 | 95 | 93 | 69 | 76 | 36 | 90 | 82 | 52 | 21
33 | Nc1nc(Nc2ccc(S(N)(=O)=O)cc2)nn1C(=S)Nc1c(F)cccc1F | 8 | 3 | 81 | 70 | 19 | 21 | 37 | 12 | 0 | -3
34 | COc1cc2ncnc(Nc3ccc(O)c(Br)c3)c2cc1OC | 91 | 71 | 117 | 108 | 83 | 72 | 95 | 90 | 81 | 55
35 | O=C1NC(=O)c2cc(Nc3ccc(F)cc3)c(Nc3ccc(F)cc3)cc21 | 79 | 64 | 128 | 93 | 97 | 91 | 106 | 84 | 92 | 100
36 | Cc1cccc(-c2[nH]c(C(C)(C)C)nc2-c2ccc3c(c2)OCO3)n1 | 83 | 86 | 135 |  | 97 | 104 |  |  | 102 | 105
37 | CC(C)n1cnc2/c(=N/c3cccc(Cl)c3)nc(NCCO)[nH]c21 | 85 | 82 | 62 | 50 | 57 | 37 | 61 | 19 | 61 | 58
38 | CC[n+]1c(/C=C/N(C)c2ccccc2)n(-c2ccccc2)c2ccc(-c3nc4ccccc4s3)cc21 | 98 | 83 | 139 | 99 | 108 | 96 | 107 | 82 | 103 | 73
39 | Cc1nc2cc3nc(-c4cccs4)cnc3cc2n1C | 105 | 100 | 129 | 101 | 101 |  | 117 | 88 | 105 | 94
40 | CCN(CC)CCCCN1c2ccccc2Oc2ccc(Cl)cc21 | 108 | 99 | 146 | 119 | 111 | 116 | 104 | 97 | 106 | 100

From ChEMBL document CHEMBL2218924, “A broad activity screen in support of a chemogenomic map for kinase signalling research and drug discovery” (Biochem J, 2013)
